Compounds with a hit are over-represented: about 3.3% of the library has one in this group of screens.
Tau fil binding – binds recombinant human tau filaments; recombinant tau filaments, thioflavin S fluorescence, 15 h; filaments grown with octadecylsulfate alongside compound; actives 2% (n = 71,000); P10636; AID 596; Potency, µM (titrated, usually from 57.1 µM), for inactives: top-dose activity change, negative = inhibition;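 note: potency is the fitted concentration of half-maximal effect; % is set by controls: 0 for no effect and ±100 for the full control effect; actives lower thioflavin S fluorescence by blocking filaments or displacing dye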
Target sequence (P10636 whole entry, looked up): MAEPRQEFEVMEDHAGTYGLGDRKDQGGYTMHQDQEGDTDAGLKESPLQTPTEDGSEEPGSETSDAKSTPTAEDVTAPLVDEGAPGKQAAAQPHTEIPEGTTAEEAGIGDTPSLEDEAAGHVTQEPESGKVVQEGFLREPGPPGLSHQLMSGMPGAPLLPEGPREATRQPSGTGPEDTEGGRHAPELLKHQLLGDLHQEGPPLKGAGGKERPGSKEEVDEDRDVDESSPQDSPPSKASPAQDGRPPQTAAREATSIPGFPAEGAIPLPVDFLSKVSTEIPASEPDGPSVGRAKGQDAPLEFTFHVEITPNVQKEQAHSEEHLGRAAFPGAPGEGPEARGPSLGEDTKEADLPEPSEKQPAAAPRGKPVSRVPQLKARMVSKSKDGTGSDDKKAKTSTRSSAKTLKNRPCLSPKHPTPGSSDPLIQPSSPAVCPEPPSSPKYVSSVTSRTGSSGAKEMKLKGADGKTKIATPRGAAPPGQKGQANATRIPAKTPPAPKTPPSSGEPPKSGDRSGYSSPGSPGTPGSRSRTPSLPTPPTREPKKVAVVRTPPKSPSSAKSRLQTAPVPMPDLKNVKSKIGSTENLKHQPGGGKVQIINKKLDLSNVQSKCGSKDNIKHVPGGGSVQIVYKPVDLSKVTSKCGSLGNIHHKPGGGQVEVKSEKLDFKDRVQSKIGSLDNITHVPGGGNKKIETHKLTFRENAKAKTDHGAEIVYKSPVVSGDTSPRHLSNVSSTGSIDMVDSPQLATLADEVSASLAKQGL
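His-tagged recombinant human tau (exons 2, 3, 10; 1 uM final) fibrillized with 30 uM sodium octadecylsulfate, 15 h at 37 C, in pH 7.4 HEPES buffer with 10 uM thioflavine S and 5 mM DTT. Reduced ThS fluorescence (450/510 nm) marks activity.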
TsaE inh – displaces an ADP probe from E. coli YjeE (TsaE). Potency, µM. AID 605. purified YjeE enzyme, qHTS inhibition assay. actives 0.05% (n = 71,000)
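Fluorescence polarization of a BODIPY Texas Red–ADP probe (2 uM) bound to purified YjeE (10 uM) was read after 15 min room-temperature incubation with compounds. Loss of polarization marks inhibitors; ADP serves as titrated control.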
DNA Pol III inh – blocks replication by bacterial DNA polymerase III holoenzyme; reconstituted DNA polymerase III holoenzyme replication, biochemical; Potency, µM (series often up to 57.1 µM), for inactives: at the highest dose activity change, negative = inhibition; actives 0.25% (n = 71,000); AID 603; note: potency is the fitted concentration of half-maximal effect; % is set by controls: 0 for no effect and ±100 for the full control effect
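Reconstituted *E. coli* holoenzyme (0.35 nM Pol III, 1 nM beta, 154 nM SSB, 2 nM primase) was preincubated with compound for 15 min at RT. Synthesis on 1.4 nM ssM13Gori ran 35 min, then was stopped with PicoGreen/EDTA and read as dsDNA fluorescence.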
ALOX15 inhib – inhibitors of human 15-lipoxygenase (ALOX15); Potency, µM (doses to about 57.1 µM), for the others: at the highest dose activity change, negative = inhibition, actives largely listed as inhibitors; actives 1.4% (n = 74,000); P16050; purified 15hLO-1, xylenol orange hydroperoxide absorbance; note: potency is the fitted concentration of half-maximal effect; % is set by controls: 0 for no effect and ±100 for the full control effect; nearly all actives have a fitted effect of over 55% in size
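Purified human 15hLO-1 (40 nM final) in 25 mM Hepes pH 7.5, 0.01% Triton X-100 was preincubated with compound 15 min at room temperature, then reacted 6 min with 50 uM arachidonic acid; hydroperoxide detected by Fe-XO, 573/405 nm absorbance ratio.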
Hsp90 Hop PPI – changes Hsp90-Hop TPR2A binding signal, up or down | actives 0.44% (n = 71,000) | Potency, µM (doses to about 57 µM), without a hit: at the highest dose activity change, negative = inhibition | AID 595 | AlphaScreen TPR2A-His6 binding biotin-Hsp90 C-terminal peptide; active = well fitted curve in either direction with a large enough effect; inconclusive = small, poorly fitted or top-dose-only effect, or another doubt; note: potency is the fitted concentration of half-maximal effect; % is set by controls: 0 for no effect and ±100 for the full control effect
* marks the source's active call; other numbers are inactive results; i = inactive; ? = inconclusive; nt = no result shown; [ ] = dose if it differs, or a comment. Unless noted, calls come from the whole dose curve; as a rule, active = well fitted curve in the direction sought with a large enough effect; inconclusive = small, poorly fitted or top-dose-only effect, or another doubt; inactive = no such curve, though single readings can be large; an effect the other way counts as inactive or inconclusive.

SMILES	Tau fil binding	TsaE inh	DNA Pol III inh	ALOX15 inhib	Hsp90 Hop PPI
CO/N=C(\C)CCN1CCCc2nc(C)c(C)cc21	nt	nt	nt	-11%[11.4 µM]	nt
N/C(=N\O)c1cn([C@@H]2O[C@@H](CO)[C@H](O)[C@@H]2O)c2ncnc(NO)c12	-4%[11.4 µM]	i	-16%[11.4 µM]	-2%[11.4 µM]	-6%[11 µM]
Cc1cc(C(=O)CSc2nnc(-c3cccnc3)n2-c2ccccc2F)c(C)n1C	88%	i	0%	16µM*	-12%
CN1CCc2ccccc2[C@@H]1Cc1ccccc1NC(=O)c1sc2ccccc2c1Cl	2%[11.4 µM]	i	-3%[11.4 µM]	16%[11.4 µM]	-7%[11 µM]
COc1ccc(-c2cc(C(F)(F)F)nc(N3CCCCC3)n2)cc1OC	2%	i	-4%	?	25µM*
CCN(CC)S(=O)(=O)c1cccc(-c2nnc(SCC(=O)c3cc(C)n(C)c3C)o2)c1	-4%	i	-3%	5%	-2%
CC1CCC/C(=C\Nc2ccc3c(c2)OCO3)C1=O (stereo not drawn)	25µM*	i	-1%	-18%	-21%
CCCNC(=O)c1c[nH]c2ccc(S(=O)(=O)N(C)c3ccc(OCC)cc3)cc2c1=O	8%	i	5%	-17%	1%
COc1ccc(C(=O)c2ccc(OC)cc2O)c(O)c1	-17%	i	-5%	-6%	-3%
CN1CCN(Cc2ccc(-c3ccc(Cl)cc3)o2)CC1	-28%	i	-3%	-11%	-8%
COc1ccc(-c2nc3cnc(N(C)C)nc3n(CCc3ccccc3)c2=O)cc1	-6%	i	3%	-7%	0.63µM*
N#Cc1c(/N=C/c2cccs2)sc2c1CCCCC2	13µM*	i	7%	-10%	?
O=C(Nc1ccc2ccccc2c1)c1cnccn1	25µM*	i	0%	-13%	-7%
CC1CCC/C(=C\Nc2ccccc2C(=O)O)C1=O (stereo not drawn)	6%	i	-4%	8%	-5%
COc1cc(S(=O)(=O)NC2CCCCC2)ccc1Cl	16µM*	i	-1%	?	11%
CCCCCCNC(=O)C(C#N)c1nc2ccccc2nc1N1CCCC1 (stereo not drawn)	-9%	i	4%	2%	0%
O=C(Nc1ccccc1NC(=O)c1ccco1)c1ccco1	2%	i	1%	-4%	2%
COc1ccc(S(=O)(=O)N(C(C)=O)c2ccc3oc(=O)sc3c2)cc1	-1%	i	-10%	5µM*	-15%
COc1ccccc1-c1nc(N(C)C)c2ccccc2n1	16µM*	i	-13%	?	-9%
CC(=O)OC[C@H]1O[C@@H](O/N=C(\C)CCN2CCCc3nc(C)c(C)cc32)[C@H](OC(C)=O)[C@@H](OC(C)=O)[C@H]1OC(C)=O	nt	nt	nt	3%[11.4 µM]	nt
COc1cccc(Cn2c(=O)c(-c3cccc(Cl)c3)nc3cncnc32)c1	20µM*	i	-10%	?	-16%
COc1ccc2[nH]cc(CCNc3ccnc(-c4cccc(NS(C)(=O)=O)c4)n3)c2c1	-13%	i	1%	20µM*	-17%
Nc1ccn([C@H]2CC[C@H](CO)O2)c(=O)n1	-1%	i	-4%	nt	-4%
Cc1cc(-c2nnc(-c3cc4ccccc4oc3=O)o2)c(C)n1-c1ccccc1	3.2µM*	i	-2%	-12%	2%
Cc1ccc(NC(=O)COC(=O)c2ccc3c(c2)NC(=O)C2CCCN32)cc1 (stereo not drawn)	87%	i	-4%	-7%	-3%
SMILES	Tau fil binding	TsaE inh	DNA Pol III inh	ALOX15 inhib	Hsp90 Hop PPI
C[C@@H](c1ccccc1)N1C(=O)[C@H]2[C@@H]3[C@H](O)C=CC(=O)[C@H]3CC[C@H]2C1=O	nt	nt	nt	-2%[11.4 µM]	nt
CN/C=C1\C(=O)C(C)(C)Oc2ccc3ccc(=O)oc3c21	-11%	i	-8%	6%	-3%
C[C@H]1CN(S(=O)(=O)c2cccc3cnccc23)CCN1	-4%	i	-7%	-15%	-2%
CCCCSc1nnc(-c2ccccc2N)c(=O)[nH]1	nt	nt	nt	-4%	nt
Nc1c(N2CCCC2)cc(Cl)c2nonc12	20µM*	i	-7%	-18%	-12%
CCC1(C)Nc2ccccc2C(=O)N1O (stereo not drawn)	-6%	i	0%	2%	-3%
N#CC(C(=O)NCc1ccco1)c1nc2ccccc2nc1N1CCOCC1 (stereo not drawn)	4µM*	i	-9%	-11%	-10%

Bioassay records: PubChem BioAssay, National Center for Advancing Translational Sciences (NCATS)
